The source of these data is PubChem BioAssay (NCATS).

Results filed as inconclusive are left out. Where a call stands in place of a potency, no number is given. The source made the active and inactive calls. Calls come from the whole dose curve; as a rule, active = well fitted inhibition curve with a large enough effect; inconclusive = small, poorly fitted or top-dose-only effect; inactive = flat fitted curve, though single readings scatter.

Sequence of Calcium and integrin-binding protein 1 (Homo sapiens) (Q99828 whole entry, looked up): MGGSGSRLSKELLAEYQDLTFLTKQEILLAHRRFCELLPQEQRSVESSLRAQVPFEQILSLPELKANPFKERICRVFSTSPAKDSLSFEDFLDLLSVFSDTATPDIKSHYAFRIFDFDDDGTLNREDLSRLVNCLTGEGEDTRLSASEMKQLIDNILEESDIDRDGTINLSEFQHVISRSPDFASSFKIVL

In the experiment the target is Calcium and integrin-binding protein 1 (Homo sapiens) (UniProt Q99828). Nature of the experiment: Primary qHTS for Identification of Calcium Integrin Binding Protein 1 (CIB1) Competitor (AID 1508620). Note: top concentration of the series differs between compounds. The settings on record: CIB1-GST / FITC-alphaIIb peptide fluorescence polarization; series mostly up to 114 µM. The method, boiled down:
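Fluorescence polarization competition: GST-tagged CIB1 (1 uM final) preincubated with compound 15 min at room temperature, then FITC-labelled alphaIIb peptide (100 nM final) added. After 15 min at room temperature, polarization read at Ex 480/Em 540.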
On the technique in general: Quantitative high-throughput screening tests each substance at several concentrations.
As to `O=S(=O)(NN1CCOCC1)c1ccc(Br)cc1`, the Potency entry was “inactive”.

Consider `COc1ccccc1-n1cnc2cc(C(=O)N3CCCCC3)ccc21`, for which the Potency entry is “inactive”. `Nc1cccc(OCCn2c(CCNC(=O)C3CCCCC3)nc3ccccc32)c1`: the Potency entry is “inactive”. Turning to `CN(C)c1cccc(-c2ncnc(N3CCC(C(N)=O)CC3)n2)c1`, the Potency result is “inactive”.

In the case of `O=S(=O)(Nc1nccs1)c1ccc(NCc2ccccc2O)cc1`, the Potency entry was “inactive”. The same measure for `COc1cccc(OC)c1C1=Nn2c(nnc2-c2ccccc2C)SC1`: “inactive”; for `Cc1noc(C)c1-c1ccc2ncnc(NC(C)c3ccco3)c2c1` (stereo not given): “inactive”. The same measure for `COc1cccc(C2=Nn3c(nnc3-c3cc(OC)cc(OC)c3)SC2)c1`: “inactive”. The same measure for `COc1cccc(Nc2nc(C#N)nc(NC3CCCC3)n2)c1`: “inactive”; for `CC(=O)Nc1ccc(S(=O)(=O)N2CCN(c3ccc(C(C)=O)cc3)CC2)cc1`: “inactive”. As for `CCOc1ccc(COc2ccc(-c3nc4ccccc4[nH]3)cc2)cc1`, the Potency result is “inactive”. The same measure for `COc1ccc(OC)c(-c2nnc3n2N=C(c2ccc(OC)c(OC)c2)CS3)c1`: “inactive”; for `Cc1ccc(-c2cnn(CC(=O)N(C)C(C)c3ccco3)c(=O)c2)cc1` (stereo not given): “inactive”; for `CC(=O)c1ccc(N2CCN(S(=O)(=O)c3ccc4c(c3)C(=O)OC4)CC2)cc1`: “inactive”. The same measure for `Cc1ccnc(NC(=S)N2CCN(c3ccccc3C(F)(F)F)CC2)c1`: “inactive”; for `Cc1ccnc(NC(=S)N2CCN(c3ncc(C(F)(F)F)cc3Cl)CC2)c1`: “inactive”. The value for `O=C(CNC(=O)c1ccccc1)OC(Cc1ccccc1)C(=O)Nc1cc(C(F)(F)F)ccc1Cl` (stereo not given) was “inactive”.

As for `Cc1cc(C)nc(NC(=C(C#N)C#N)N2CCN(c3cccc(C(F)(F)F)c3)CC2)c1`, the Potency entry is “inactive”. Take `Cc1c(C(=O)NCC2CCCO2)[nH]c2c1C(=O)CCC2` (stereo not given): the Potency result was “inactive”.

With `Cc1cnc(-c2ccccc2C(C)C)nc1NCc1ccc(-c2nn[nH]n2)cc1`, the Potency entry is “inactive”. As for `O=[S+]([O-])(Nc1ccc(-c2nc3ccccc3[nH]2)cc1)c1ccc2c(c1)OCO2`, the Potency result is “inactive”. The same measure for `NC(=O)C1CCN(c2ncc(-c3ccc(Br)cc3)s2)CC1`: “inactive”. The value for `O=C(O)CCc1cc(F)c(S(=O)(=O)N2CCN(S(=O)(=O)c3ccc4c(c3)OCCO4)CC2)cc1F` was “inactive”; that for `Fc1ccccc1-c1nc(-c2ccccc2)no1` was “inactive”; that for `O=C(Cn1cc(CN(Cc2ccccc2)Cc2ccccc2)nn1)Nc1cc(C(F)(F)F)ccc1Cl` was “inactive”. Take `CN(Cc1ccco1)c1ncnc2ccc(-c3ccc4c(c3)OCCO4)cc12`: the Potency result was “inactive”. The same measure for `COc1cccc(C2c3c(ncn(-c4ccccc4OC)c3=N)Oc3ccc4ccccc4c32)c1` (stereo not given): “inactive”; for `O=S(=O)(c1cccc(O)c1)N1CCN(S(=O)(=O)c2c(F)cccc2F)CC1`: “inactive”; for `O=C(Nc1ccc(-n2cncn2)c(C(F)(F)F)c1)Nc1nnc(-c2ccncc2)s1`: “inactive”. For the molecule `CC(=O)c1ccc(NC(=O)c2cnn3c(C)cc(C)nc23)cc1`, the Potency entry was “inactive”.

Consider `CC(=O)Nc1sc2c(c1-c1cncnc1)CCNC2`, for which the Potency entry is “inactive”. Regarding `CC(=O)Nn1c(C)nc2sc3c(c2c1=O)CCNC3`, the Potency entry is “inactive”.

Take `COc1ccc(-c2nc3ccccc3n2Cc2ccccc2)cc1COc1ccc(NC(C)=O)cc1`: the Potency entry is “inactive”. Consider `CC(C)(C)OC(=O)Cc1nnc(-c2nc3ccccc3[nH]2)s1`, for which the Potency result was “inactive”. The same measure for `O=C(O)CCCCCNC(=O)CSc1nnc(-c2ccc([S+](=O)([O-])N3CCCC3)cc2)n1-c1ccccc1`: “inactive”; for `Cc1nc(C2=NC(c3ccccc3Cl)C3=C(CCCC3=O)N2)cs1` (stereo not given): “inactive”; for `Cc1cc(NC(=O)Nc2nnc(-c3cccnc3)s2)ccc1Br`: “inactive”. Turning to `Cc1cc(C)nc(NC(=S)N2CCN(c3ccc(F)cc3F)CC2)c1`, the Potency entry is “inactive”. Turning to `COc1cc(OC)cc(C2=Nn3c(nnc3-c3cccc(OC)c3)SC2)c1`, the Potency result was “inactive”. The same measure for `NC(=O)C1CCN(c2nc(-c3ccc(OC(F)(F)F)cc3)cs2)CC1`: “inactive”.
